# Assay results reported in ChEMBL document CHEMBL3988442, “University of Dundee, Small-Polar-MMV Screening Library” (2021).
# For some assays here: Potency and affinity values are given separately.
# Assays:
# Design in all cases: scale not given: direction of the effect not stated beside the values
# [1] = target: Protein translocase subunit SecA (Escherichia coli (strain K12)) (UniProt P10408); test: Assay to Identify E. coli SecA ATPase Inhibitors; assay type: functional; conditions: 30 µM
# [2] = target: T1, Ubiquitin-activating enzyme e1, putative (Leishmania donovani (strain BPK282A1)) (UniProt E9BSI1); test: Leishmania donovani Ubiquitin Activating Enzyme (LdE1); assay type: functional; conditions: 30 µM
# T1 sequence (whole entry): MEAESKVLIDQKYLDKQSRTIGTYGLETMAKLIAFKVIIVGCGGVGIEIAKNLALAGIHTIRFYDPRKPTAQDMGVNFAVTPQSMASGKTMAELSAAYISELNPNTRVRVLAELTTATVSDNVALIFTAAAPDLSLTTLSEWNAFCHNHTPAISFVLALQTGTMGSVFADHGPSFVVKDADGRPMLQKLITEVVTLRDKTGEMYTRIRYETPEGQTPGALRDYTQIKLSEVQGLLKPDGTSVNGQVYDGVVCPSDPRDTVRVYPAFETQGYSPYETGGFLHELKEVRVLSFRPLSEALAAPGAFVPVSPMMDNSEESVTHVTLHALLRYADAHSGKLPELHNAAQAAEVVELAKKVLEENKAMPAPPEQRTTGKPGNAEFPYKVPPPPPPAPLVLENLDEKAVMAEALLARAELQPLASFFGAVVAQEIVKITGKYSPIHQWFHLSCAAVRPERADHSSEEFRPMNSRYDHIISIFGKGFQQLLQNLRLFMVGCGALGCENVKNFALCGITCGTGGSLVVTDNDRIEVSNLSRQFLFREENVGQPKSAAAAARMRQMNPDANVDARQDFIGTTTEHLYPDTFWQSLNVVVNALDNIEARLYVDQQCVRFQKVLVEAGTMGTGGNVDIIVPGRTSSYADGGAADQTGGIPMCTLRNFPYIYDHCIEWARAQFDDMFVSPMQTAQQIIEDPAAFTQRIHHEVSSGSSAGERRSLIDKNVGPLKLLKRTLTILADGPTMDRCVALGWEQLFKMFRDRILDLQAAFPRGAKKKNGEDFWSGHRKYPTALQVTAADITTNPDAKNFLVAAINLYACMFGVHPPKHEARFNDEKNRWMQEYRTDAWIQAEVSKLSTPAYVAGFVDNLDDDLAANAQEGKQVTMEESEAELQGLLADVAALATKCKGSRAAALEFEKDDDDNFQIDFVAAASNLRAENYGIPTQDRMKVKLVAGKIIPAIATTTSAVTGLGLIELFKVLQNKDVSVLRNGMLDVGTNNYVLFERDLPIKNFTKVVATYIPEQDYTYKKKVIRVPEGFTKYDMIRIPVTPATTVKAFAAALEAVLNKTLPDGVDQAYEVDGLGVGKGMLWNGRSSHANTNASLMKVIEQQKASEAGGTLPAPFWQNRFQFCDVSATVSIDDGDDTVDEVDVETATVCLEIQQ
# [3] = target: AMP-activated protein kinase, AMPK (Homo sapiens) (UniProt P54646+O43741+P54619+Q9UGJ0+Q9Y478+Q13131+Q9UGI9); test: AMP-dependent Kinase enzyme assay. An in vitro enzyme assay that detects ADP turnover that is directly proportional to AMPK activity. This uses naive AMPK that is activated during the assay with MK-8722; assay type: functional; conditions: 30 µM
# [4] = target: Sialic acid-binding Ig-like lectin 9 (Homo sapiens) (UniProt Q9Y336); test: Hs-Siglec9 ALPHAscreen SOP 20170721; conditions: 10 µM
# Trypanosoma cruzi = test: Trypanosoma cruzi phosphomannomutase and mannose-1-phosphate guanylyltransferase assay; assay type: functional; conditions: 10 µM
# [5] = target: T2, Arginase-2, mitochondrial (Homo sapiens) (UniProt P78540); test: in vitro enzyme assay to detect the production of urea directly proportional to the activity of Arginase II; assay type: functional; conditions: 33.3 µM; also: in the data most compounds retested in dose-response had high values
# T2 sequence (whole entry): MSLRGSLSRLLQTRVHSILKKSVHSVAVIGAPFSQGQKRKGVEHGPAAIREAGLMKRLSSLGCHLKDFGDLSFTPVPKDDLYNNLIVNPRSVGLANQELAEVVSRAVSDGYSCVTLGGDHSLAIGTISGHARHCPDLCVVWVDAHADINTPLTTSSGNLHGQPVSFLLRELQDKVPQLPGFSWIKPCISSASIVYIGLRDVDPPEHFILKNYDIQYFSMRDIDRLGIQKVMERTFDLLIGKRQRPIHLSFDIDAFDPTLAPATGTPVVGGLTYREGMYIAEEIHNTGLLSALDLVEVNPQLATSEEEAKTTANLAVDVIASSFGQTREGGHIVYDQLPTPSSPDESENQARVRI
# [6] = target: T3, Proteasome subunit beta (Trypanosoma cruzi) (UniProt O96673); test: Trypanosoma cruzi proteasome chymotrypsin-like activity (TcProtChymo) assay.; also: in the data most compounds retested in dose-response had high values; assay type: functional; conditions: 9.37 µM
# T3 sequence (whole entry): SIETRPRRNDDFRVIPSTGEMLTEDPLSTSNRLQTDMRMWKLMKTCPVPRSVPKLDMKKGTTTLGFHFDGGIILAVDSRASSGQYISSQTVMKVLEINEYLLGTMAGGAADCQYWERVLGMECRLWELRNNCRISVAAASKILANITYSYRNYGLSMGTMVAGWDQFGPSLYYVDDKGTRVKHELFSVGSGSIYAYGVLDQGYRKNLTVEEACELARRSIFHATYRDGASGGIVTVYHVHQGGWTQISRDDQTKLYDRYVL
# Homo sapiens = species on record: Homo sapiens; test: To identify inhibition of the IFN signalling (Jak-Stat) pathway via expression of an eGFP reporter gene under the control of an IFN-stimulated response element (ISRE) containing MxA promoter.; assay type: functional; conditions: 30 µM
# [7] = target: T4, Tyrosyl-tRNA synthetase, putative (Trypanosoma cruzi (strain CL Brener)) (UniProt Q4DSP6); test: Trypanosoma cruzi tyrosyl tRNA synthetase (TcYRS) _High Tyrosine SOP; assay type: functional; conditions: 30 µM; also: in the data most compounds retested in dose-response had high values
# T4 sequence (whole entry): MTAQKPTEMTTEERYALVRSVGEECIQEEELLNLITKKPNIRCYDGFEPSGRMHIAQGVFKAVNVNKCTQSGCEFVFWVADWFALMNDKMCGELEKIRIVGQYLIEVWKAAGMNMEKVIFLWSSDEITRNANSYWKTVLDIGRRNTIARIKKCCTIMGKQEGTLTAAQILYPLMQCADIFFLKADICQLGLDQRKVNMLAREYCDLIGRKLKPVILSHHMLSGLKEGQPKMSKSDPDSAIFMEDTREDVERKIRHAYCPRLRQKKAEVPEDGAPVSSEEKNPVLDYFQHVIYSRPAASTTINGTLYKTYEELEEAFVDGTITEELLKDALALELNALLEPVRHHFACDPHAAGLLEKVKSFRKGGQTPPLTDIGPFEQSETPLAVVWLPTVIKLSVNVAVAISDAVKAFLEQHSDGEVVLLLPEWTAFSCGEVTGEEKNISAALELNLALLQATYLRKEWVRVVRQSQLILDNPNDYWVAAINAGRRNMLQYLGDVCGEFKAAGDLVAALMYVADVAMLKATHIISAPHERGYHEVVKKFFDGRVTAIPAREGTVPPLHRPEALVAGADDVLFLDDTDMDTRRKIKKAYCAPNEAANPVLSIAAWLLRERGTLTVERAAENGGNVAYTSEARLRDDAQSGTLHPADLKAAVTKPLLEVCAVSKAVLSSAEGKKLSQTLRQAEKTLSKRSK
# [8] = target: T4, Tyrosyl-tRNA synthetase, putative (Trypanosoma cruzi (strain CL Brener)); test: Trypanosoma cruzi tyrosyl tRNA synthetase (TcYRS) SOP; assay type: functional; conditions: 30 µM
# [9] = target: Chromo domain-containing protein 1 (Saccharomyces cerevisiae (strain ATCC 204508 / S288c) (Baker's yeast)) (UniProt P32657); test: ScCHD-1 Enzyme Inhibition Assay; assay type: functional; conditions: 30 µM; also: in the data most compounds retested in dose-response had high values
# Sequence of Chromo domain-containing protein 1 (Saccharomyces cerevisiae (strain ATCC 204508 / S288c) (Baker's yeast)) (P32657 whole entry, the tested form may be a part): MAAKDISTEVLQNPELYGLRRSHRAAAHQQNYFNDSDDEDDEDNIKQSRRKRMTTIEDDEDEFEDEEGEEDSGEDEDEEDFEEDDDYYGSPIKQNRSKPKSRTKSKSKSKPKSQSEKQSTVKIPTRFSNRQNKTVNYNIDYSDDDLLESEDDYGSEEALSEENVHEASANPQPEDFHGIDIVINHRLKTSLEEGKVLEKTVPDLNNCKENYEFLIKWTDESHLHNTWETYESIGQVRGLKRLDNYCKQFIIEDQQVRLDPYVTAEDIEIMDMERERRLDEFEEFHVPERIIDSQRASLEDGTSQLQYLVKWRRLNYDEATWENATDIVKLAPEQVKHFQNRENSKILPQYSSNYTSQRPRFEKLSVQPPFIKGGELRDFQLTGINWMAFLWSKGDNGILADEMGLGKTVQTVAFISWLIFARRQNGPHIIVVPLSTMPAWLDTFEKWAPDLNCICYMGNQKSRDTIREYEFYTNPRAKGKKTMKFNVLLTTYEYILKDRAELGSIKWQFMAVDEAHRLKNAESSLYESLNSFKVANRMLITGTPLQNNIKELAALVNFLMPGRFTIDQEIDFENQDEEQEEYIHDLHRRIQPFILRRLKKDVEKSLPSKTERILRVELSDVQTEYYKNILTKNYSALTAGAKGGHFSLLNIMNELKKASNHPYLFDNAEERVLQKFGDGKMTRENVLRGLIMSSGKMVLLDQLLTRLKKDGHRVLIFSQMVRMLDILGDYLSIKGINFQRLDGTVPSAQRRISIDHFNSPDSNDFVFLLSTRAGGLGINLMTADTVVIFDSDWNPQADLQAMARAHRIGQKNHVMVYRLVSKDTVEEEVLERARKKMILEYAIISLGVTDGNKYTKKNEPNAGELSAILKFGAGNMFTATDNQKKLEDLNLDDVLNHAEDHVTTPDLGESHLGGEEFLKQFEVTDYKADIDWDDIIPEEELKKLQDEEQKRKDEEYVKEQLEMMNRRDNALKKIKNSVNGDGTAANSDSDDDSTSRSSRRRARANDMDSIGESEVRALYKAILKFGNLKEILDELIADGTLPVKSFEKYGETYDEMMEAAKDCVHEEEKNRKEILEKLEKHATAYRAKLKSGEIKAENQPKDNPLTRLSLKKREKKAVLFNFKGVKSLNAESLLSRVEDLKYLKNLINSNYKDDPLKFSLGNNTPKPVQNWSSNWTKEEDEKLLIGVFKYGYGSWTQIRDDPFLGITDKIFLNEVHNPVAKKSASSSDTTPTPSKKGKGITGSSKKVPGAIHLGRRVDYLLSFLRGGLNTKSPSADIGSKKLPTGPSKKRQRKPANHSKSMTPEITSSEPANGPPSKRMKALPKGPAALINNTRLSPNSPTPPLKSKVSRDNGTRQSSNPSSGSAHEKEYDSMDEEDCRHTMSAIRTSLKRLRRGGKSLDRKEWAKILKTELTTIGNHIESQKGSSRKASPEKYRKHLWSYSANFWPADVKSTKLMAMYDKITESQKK
# Sequence of Protein translocase subunit SecA (Escherichia coli (strain K12)) (P10408 whole entry): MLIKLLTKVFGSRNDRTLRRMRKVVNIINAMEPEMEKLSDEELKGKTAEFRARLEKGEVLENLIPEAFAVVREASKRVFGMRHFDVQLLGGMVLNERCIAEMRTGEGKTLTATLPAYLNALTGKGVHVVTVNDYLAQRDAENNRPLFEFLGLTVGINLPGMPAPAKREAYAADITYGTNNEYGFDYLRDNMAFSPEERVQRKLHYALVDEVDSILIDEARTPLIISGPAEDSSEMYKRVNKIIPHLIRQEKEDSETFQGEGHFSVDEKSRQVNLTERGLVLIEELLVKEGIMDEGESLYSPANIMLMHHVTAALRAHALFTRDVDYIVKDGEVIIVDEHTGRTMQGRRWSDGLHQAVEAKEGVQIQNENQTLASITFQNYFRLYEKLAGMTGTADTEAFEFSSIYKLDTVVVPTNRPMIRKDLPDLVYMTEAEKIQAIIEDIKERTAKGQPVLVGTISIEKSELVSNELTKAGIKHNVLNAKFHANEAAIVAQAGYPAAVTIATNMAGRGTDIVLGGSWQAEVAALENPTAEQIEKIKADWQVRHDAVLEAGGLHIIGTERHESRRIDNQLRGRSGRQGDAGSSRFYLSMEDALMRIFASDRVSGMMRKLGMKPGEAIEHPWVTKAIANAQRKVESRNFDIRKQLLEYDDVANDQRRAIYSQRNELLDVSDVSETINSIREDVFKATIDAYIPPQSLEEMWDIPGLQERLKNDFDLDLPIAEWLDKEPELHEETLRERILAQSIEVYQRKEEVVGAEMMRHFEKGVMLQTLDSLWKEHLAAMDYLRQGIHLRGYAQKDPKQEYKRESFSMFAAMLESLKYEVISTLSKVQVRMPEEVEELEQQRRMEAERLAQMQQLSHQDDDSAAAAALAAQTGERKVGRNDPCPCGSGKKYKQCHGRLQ
# Sequence of Sialic acid-binding Ig-like lectin 9 (Homo sapiens) (Q9Y336 whole entry): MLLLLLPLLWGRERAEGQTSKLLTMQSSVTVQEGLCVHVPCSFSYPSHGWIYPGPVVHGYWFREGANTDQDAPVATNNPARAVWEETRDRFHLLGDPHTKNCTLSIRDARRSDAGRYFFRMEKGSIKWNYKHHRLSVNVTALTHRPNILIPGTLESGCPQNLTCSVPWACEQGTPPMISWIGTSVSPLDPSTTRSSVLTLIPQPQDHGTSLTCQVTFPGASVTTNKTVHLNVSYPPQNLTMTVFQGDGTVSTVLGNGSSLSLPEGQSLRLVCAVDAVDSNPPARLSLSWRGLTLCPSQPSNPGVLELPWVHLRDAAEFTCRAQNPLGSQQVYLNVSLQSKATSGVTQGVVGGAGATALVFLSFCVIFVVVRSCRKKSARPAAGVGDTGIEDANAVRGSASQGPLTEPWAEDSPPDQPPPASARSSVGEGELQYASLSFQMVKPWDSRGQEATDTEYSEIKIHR
Structure (SMILES),Percent Effect [1] [%],Percent Effect [2] [%],Percent Effect [3] [%],Percent Effect [4] [%],Percent Effect (Trypanosoma cruzi) [%],Percent Effect [5] [%],Percent Effect [6] [%],Percent Effect (Homo sapiens) [%],Percent Effect [7] [%],Percent Effect [8] [%],Percent Effect [9] [%]
CCOC(=O)c1sc(NC(=O)CN(C)S(C)(=O)=O)c(C#N)c1C,-1.3,10.4,11.5,-2.4,-1.87,4.52,9.4,21.1,3.17,14.1,-8.72
Cc1[nH]ccc1C(=O)N1CCC(c2nnc(Cn3ccnc3)n2C)CC1,-1.99,8.22,-2.31,4.71,-4.56,-4.79,15.3,22.3,6.25,16.1,0.967
O=C(NCCC(=O)N1CCCCCC1)c1c(O)cc(F)cc1F,-5.59,7.79,1.53,-4.08,7.35,-4,9.78,6.03,2.86,14.1,-20.3
Cn1cnc2c1CCN(Cc1nc(COc3ccc(F)cc3)no1)C2,-9.01,7.89,3.1,1.46,-5.7,1.44,7.19,10.3,0.493,-6.17,-0.821
c1ncn(CC2CCCCN2Cc2noc(C3CC3)n2)n1 (stereo unspecified),-0.132,15.8,0.834,1.81,-1.69,-1.92,16.4,6.6,3.43,21.9,-12.9
CCc1nc(CC(=O)N2CCn3c(nnc3C(C)C)C2)cs1,-3.31,0,1.23,1.14,3.95,-1.92,3.68,-11.4,2.45,12.2,-11
COc1ccc(CN2CCCC3(CCN(c4ccsc4)C3=O)C2)cc1 (stereo unspecified),-1.81,0,5.65,2.16,-5.32,3.96,6.78,21.2,2.13,3.85,-0.303
Cc1cc(NC(=O)NCCc2cccs2)n(C)n1,0.534,4.17,-1.97,-7.64,-8.65,4.42,23.3,-9.88,0,5.13,-0.833
CC(C)Cc1noc(CN2CCOC(Cn3cncn3)C2)n1 (stereo unspecified),-1.12,10.8,2.5,-4.71,-6.22,4.25,0.718,16.7,0,13.4,-0.689
Cc1ccc(C(=O)NC2CCN(Cc3noc(CC(C)C)n3)CC2)s1,-4.45,2.6,3.54,0.891,-8.75,-8.28,8.82,29.7,-3.23,1.24,-1.38
Cc1cnn(CCNCc2ccccc2Oc2cccnc2)c1,-0.645,11.4,-5.35,-0.251,-5.03,-9.25,23.3,6.29,8.33,7.59,-26
CC(O)CN1CCN(C(=O)c2cnn(-c3ccccc3F)c2)CC1 (stereo unspecified),-6,13.3,-6.53,24.2,5.75,15.6,9.59,10.4,-0.546,8.64,-7.25
O=C(CNC(=O)N1CCc2c([nH]c3ccc(Cl)cc23)C1)N1CCOCC1,-8.87,-4,11.7,-3.55,-2.55,-20.2,10.5,7.25,-3.17,-5.13,-12.6
COc1ccc(NC(C)C(=O)N2CCN(Cc3ccccc3)CC2)cn1 (stereo unspecified),-0.598,-2.74,-258,-6.68,-0.783,3.18,-6.21,4.99,1.07,0,-0.618
Cc1cc(C)c2cc(CNCC3CCCO3)c3nn(C)c(=O)n3c2c1 (stereo unspecified),-1.56,9.46,5.25,0.0533,2.17,-1.62,7.96,27,2.15,9.09,-28.2
O=C(c1cscn1)N1C[C@@H]2C[C@@H](c3nnc(C4CC4)o3)O[C@@H]2C1,1.55,7.79,2.51,-3.79,-10.2,22.6,10.4,7.19,-1.06,6.41,-7.72
